Consider 14 compounds from PubChem BioAssay.

Assay [1] deals with PRMT1 (protein arginine N-methyltransferase 1). The assay is described as follows: small molecules binding arginine methyltransferase PRMT1 – biochemical, small-molecule microarray, 635 nm fluorescence, primary screen (AID 1088).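 Note: binding of Prmt1 protein to compounds spotted on small-molecule microarray slides.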 As to conditions: higher = more signal.
Assay [2] in a line: growth effects on S. cerevisiae YJM789 – YJM789 clinical isolate, OD600, 24 h, basal, primary screen (AID 1089).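 Note: growth of clinical yeast isolate S. cerevisiae YJM 789 seeded 1000 cells per well; test concentration not given here.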 Particulars: higher = more signal, called active from +8 up or from −8 down.
Assay [3] can be described thus: S. pombe growth modifiers, basal conditions – strain 972, OD600, 24 h, no modulator, primary screen (AID 1090).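 Note: basal condition with compound alone and no growth modifier present; test concentration not given here.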 Particulars: S. pombe 972 growth, higher = more signal, called active from +8 up or from −8 down.
Assay [4] is described as follows: budding yeast growth modifiers under rapamycin – strain BY4716, OD600, 96 h, primary screen (AID 1091). Note: test concentration not given here. As to conditions: S. cerevisiae BY4716 + rapamycin, higher = more signal, called active from +8 up or from −8 down.
Assay [5] deals with Torsin-1A-interacting protein 2 (Homo sapiens) (UniProt Q8NFQ8). The experiment in a line: small molecules binding lysate-expressed LULL1 – cell lysate, human LULL1 lysate, 635/667 nm fluorescence, primary screen (AID 1092).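 Note: probe is lysate of COS7 cells overexpressing human LULL1; score merges per-feature 667 nm fluorescence with signal-to-noise.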 As to conditions: small-molecule microarray, hLULL1 lysate binding, 635 nm fluorescence; higher = more signal.
Assay [6] is described as follows: optical density change of DRC41 E. coli – strain DRC41, OD650, 24 h, E. coli filamentation project, primary screen (AID 1093).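 Note: MC1000 strain lacking acrAB efflux and sulA so SOS filamentation is blocked; test concentration not given here.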 Particulars: E. coli DRC41 growth, higher = more signal, called active from +8 up or from −8 down.
Assay [7] in a line: probe aLefty2 binding to arrayed compounds – biochemical, biotinylated probe, 635/667 nm fluorescence, primary screen (AID 1094).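 Note: score merges spot fluorescence near 667 nm with spot signal-to-noise ratio.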 As to conditions: small-molecule microarray, higher = more signal.
Assay [8] relates to Noggin (protein binding on small-molecule microarray). The experiment in a line: small molecules binding Noggin protein – biochemical, 635/667 nm fluorescence, primary screen (AID 1095).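 Note: score merges 667 nm feature fluorescence with signal to noise over triplicate slides.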 As to conditions: 635 nm fluorescence, higher = more signal.
For assay [9], the target named is Neurogenic locus notch homolog protein 3 (Homo sapiens) (UniProt Q9UM47). The experiment in a line: small molecules binding NOTCH3 protein – biochemical, 635/667 nm fluorescence, primary screen (AID 1096). As to conditions: small-molecule microarray, 635 nm fluorescence, higher = more signal.
A short description of assay [10]: probe aEGFR binding to arrayed compounds – biochemical, biotinylated probe, 635/667 nm fluorescence, primary screen (AID 1097).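 Note: probe is a biotinylated anti-EGFR antibody binding compounds printed on slides; score combines fluorescence near 667 nm and signal to noise of each spot.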 As to conditions: small-molecule microarray, higher = more signal.

SMILES strings stand for the structures. Active and inactive are the calls of the source.

Sequence of Neurogenic locus notch homolog protein 3 (Homo sapiens) (Q9UM47 whole entry, looked up): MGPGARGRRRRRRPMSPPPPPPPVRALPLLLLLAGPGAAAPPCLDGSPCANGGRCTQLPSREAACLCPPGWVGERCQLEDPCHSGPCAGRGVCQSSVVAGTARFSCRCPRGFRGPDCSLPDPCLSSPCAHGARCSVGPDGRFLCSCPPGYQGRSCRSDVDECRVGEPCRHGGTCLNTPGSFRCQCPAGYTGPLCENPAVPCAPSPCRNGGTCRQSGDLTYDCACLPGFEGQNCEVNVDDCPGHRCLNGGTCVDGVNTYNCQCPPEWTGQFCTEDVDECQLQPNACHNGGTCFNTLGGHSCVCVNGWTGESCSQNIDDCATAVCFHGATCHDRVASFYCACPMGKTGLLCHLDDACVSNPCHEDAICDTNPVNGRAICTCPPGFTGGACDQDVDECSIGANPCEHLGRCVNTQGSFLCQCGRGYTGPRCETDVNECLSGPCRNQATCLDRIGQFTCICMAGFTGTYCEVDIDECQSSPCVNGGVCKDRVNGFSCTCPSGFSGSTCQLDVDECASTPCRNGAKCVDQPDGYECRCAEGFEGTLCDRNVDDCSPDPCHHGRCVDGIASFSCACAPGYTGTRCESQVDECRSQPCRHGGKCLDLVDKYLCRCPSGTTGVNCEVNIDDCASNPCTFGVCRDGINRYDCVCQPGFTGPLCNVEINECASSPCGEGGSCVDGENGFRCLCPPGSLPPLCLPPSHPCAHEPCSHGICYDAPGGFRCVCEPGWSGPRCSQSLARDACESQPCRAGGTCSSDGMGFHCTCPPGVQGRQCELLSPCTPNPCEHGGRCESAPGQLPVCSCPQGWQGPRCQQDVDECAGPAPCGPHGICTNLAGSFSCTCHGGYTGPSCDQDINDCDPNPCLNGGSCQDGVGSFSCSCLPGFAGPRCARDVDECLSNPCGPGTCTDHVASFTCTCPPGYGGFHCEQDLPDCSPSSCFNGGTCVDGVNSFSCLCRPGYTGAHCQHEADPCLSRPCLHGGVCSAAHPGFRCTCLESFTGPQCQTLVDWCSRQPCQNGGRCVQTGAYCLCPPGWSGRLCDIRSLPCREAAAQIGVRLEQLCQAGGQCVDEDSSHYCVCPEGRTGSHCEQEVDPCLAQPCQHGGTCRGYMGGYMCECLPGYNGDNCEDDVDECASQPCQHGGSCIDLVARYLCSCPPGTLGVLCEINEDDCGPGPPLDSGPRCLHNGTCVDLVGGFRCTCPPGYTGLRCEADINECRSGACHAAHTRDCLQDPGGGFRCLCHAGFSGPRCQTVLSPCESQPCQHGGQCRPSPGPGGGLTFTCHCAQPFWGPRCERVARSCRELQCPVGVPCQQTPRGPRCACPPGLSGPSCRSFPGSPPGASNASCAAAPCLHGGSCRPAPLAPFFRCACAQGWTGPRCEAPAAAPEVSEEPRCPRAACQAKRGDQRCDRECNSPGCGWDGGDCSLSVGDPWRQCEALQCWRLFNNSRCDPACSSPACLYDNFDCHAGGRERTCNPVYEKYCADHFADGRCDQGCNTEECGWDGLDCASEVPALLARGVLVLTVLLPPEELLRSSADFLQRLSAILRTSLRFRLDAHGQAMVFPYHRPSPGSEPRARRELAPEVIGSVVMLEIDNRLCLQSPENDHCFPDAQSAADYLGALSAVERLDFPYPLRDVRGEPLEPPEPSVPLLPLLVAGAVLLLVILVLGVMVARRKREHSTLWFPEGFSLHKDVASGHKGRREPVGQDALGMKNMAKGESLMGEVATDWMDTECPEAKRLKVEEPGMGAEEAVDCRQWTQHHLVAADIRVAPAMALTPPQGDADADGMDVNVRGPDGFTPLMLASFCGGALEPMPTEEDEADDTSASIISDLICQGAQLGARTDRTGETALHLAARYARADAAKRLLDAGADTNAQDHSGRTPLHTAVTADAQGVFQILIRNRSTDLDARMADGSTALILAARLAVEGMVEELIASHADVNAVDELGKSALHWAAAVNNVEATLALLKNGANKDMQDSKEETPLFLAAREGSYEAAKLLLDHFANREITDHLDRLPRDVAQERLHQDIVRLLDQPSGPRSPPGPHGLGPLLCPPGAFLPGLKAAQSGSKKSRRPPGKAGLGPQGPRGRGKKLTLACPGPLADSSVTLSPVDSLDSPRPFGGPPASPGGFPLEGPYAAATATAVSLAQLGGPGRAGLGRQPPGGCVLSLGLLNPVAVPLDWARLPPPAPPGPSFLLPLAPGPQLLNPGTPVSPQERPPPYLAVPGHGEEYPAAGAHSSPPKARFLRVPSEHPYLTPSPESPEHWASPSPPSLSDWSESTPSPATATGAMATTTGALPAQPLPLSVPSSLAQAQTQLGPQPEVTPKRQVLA
Sequence of Torsin-1A-interacting protein 2 (Homo sapiens) (Q8NFQ8 whole entry, looked up): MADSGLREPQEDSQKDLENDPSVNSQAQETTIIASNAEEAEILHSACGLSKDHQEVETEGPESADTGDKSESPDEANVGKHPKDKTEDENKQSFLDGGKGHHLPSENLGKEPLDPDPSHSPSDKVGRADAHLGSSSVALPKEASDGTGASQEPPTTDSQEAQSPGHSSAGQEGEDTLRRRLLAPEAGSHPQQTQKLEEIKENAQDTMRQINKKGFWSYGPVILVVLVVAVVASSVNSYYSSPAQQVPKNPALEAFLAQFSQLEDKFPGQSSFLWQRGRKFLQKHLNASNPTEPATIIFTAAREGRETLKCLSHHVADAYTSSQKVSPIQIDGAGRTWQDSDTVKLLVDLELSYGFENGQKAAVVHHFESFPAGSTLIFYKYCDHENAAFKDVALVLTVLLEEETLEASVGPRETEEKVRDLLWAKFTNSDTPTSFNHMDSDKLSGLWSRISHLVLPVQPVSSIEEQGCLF

On to `CN(C)C(=O)[C@]1(Cc2ccccc2N=[N+]=[N-])N=C(c2ccc(OCCCO)cc2)O[C@@H]1c1ccccc1CN=[N+]=[N-]`, for which the composite z-score is 1.5 in assay [1]; 3.51 in assay [5]; 0.0262 in assay [7]; 0.821 in assay [8]; 1.02 in [9]; -0.0509 in assay [10]. For the same compound, the z-score was -2.13 (inactive) in assay [2], -0.393 (inactive) in assay [3], 0.545 (inactive) in [4] and 0.35 (inactive) in assay [6].
For `C=CCOC(=O)[C@@H]1[C@H]2C(=O)O[C@H](c3ccccc3)[C@H](c3ccccc3)N2[C@H](c2ccc(OCCOC(=O)[C@H]3C[C@H]4C(=O)N[C@@H](Cc5ccccc5)C(=O)N4[C@H]3c3cccc(OCCO)c3)cc2)[C@@]12C(=O)Nc1ccc(I)cc12`, the composite z-score in [1] is 1.53; in assay [5] it was 1.93; in assay [7], -0.193; in [8], 1.59; in [9] it was 1.03; in assay [10] it was 0.276. Further, the z-score is 2.59 (inactive) in assay [2], -2.26 (inactive) in assay [3], 0.874 (inactive) in assay [4] and -1.07 (inactive) in assay [6].
Consider `COCC(=C=CC[C@@H](O)c1ccccc1OCCO)C[C@@H](O)c1ccccn1`, for which the composite z-score in [1] is 1.29; in assay [5] it was 2.97; in assay [7], -0.0825; in assay [8], 0.416; in assay [9], 0.88; in assay [10] it was -0.0512. The z-score is -0.108 (inactive) in assay [2], -1.4 (inactive) in assay [3], -0.856 (inactive) in [4] and -0.224 (inactive) in [6].
As for `CC(C)CCC[C@@H](C)[C@H]1CC[C@@]2(C)C3=C(CC[C@]12C)[C@@]1(C)CC[C@H](OC(=O)c2ccc(N)cc2)C(C)(C)C1CC3` (stereo not given in full), the composite z-score in [1] was 0.68; in assay [5] it was -0.0362; in [7], -0.19; in assay [8] it was 0.434; in [9], 0.614; in assay [10], -0.0238. Also, the z-score in [2] is -1.77 (inactive); in assay [3], -1 (inactive); in assay [4], -0.246 (inactive); in [6] it was 2.78 (inactive).
For `C=CCNC(=O)[C@H]1[C@@H]2C(=O)O[C@@H](c3ccccc3)[C@@H](c3ccccc3)N2[C@@H](c2ccc(O)cc2)[C@]12C(=O)N(C(=O)OCCOC)c1ccc(C#CC3(O)CCCCCC3)cc12`, the composite z-score was 1.55 in [1]; 2.45 in [5]; 0.0026 in assay [7]; 0.147 in assay [8]; 0.838 in [9]; 0.0638 in [10]. Besides, the z-score in [2] was 0.729 (inactive); in assay [3], -0.932 (inactive); in assay [4] it was 0.943 (inactive); in assay [6], 1.87 (inactive).
Take `COCCOC(=O)N1C(=O)[C@@]2(c3cc(C#CCC(C(=O)OC)C(=O)OC)ccc31)[C@H](C(=O)N1CCCCCCC1)[C@H]1C(=O)O[C@H](c3ccccc3)[C@H](c3ccccc3)N1[C@@H]2c1ccc(O)cc1`: the composite z-score amounted to 1.49 in [1]; 3.19 in [5]; 1.06 in assay [7]; 1.37 in assay [8]; 1.07 in [9]; 0.456 in [10]. Moreover, the z-score is 0.405 (inactive) in assay [2], -0.866 (inactive) in [3], 1.15 (inactive) in [4] and 1.04 (inactive) in assay [6].
As to `C=CCN1C(=O)[C@@]2(O[C@@H](CCn3cc([C@H](O)c4ccccc4)nn3)[C@H]([Si](C)(C)c3ccc(OC)cc3)[C@H]2C)c2cc(NC(=O)c3ccc(OC)cc3)ccc21`, the composite z-score is 0.948 in assay [1]; 1.72 in assay [5]; -0.0615 in assay [7]; 0.551 in assay [8]; 0.422 in assay [9]; -0.0564 in [10]. Besides, the z-score is 1.05 (inactive) in [2], 0.0445 (inactive) in assay [3], 0.7 (inactive) in assay [4] and 0.859 (inactive) in assay [6].
Regarding `O=C(CS)NCCCCCNC(=O)[C@@H]1C[C@@H]2C(=O)N3CCC[C@H]3C(=O)N2[C@@H]1c1ccc(O)cc1`, the composite z-score is 1.09 in [1]; 2.81 in [5]; -0.0279 in [7]; -0.0286 in assay [8]; 0.164 in assay [9]; -0.118 in assay [10]. Moreover, the z-score was -0.0524 (inactive) in [2], -0.207 (inactive) in assay [3], 0.0036 (inactive) in assay [4] and 0.0681 (inactive) in assay [6].
On to `O=C1OCC=C[C@H]2OC34C=CCN(CCN5CCOCC5)C(=O)[C@H]3N(CCCCCO)C(=O)[C@@H]4[C@@H]12` (stereo not given in full), for which the composite z-score in [1] is -0.0623; in assay [5], 2.22; in assay [7] it was -0.0282; in assay [8] it was 0.0316; in [9], -0.255; in [10] it was -0.0831. Also, the z-score is -1 (inactive) in assay [2], -0.586 (inactive) in [3], -0.406 (inactive) in assay [4] and -0.0128 (inactive) in assay [6].
As for `Cc1ccc(N2C(=O)c3ccccc3[C@](C)(C(=O)NC(C)C)[C@@H]2c2ccc(CO)cc2)nc1`, the composite z-score is 0.595 in assay [1]; 3.07 in assay [5]; -0.0153 in [7]; -2.13 in [8]; -0.572 in [9]; -0.36 in assay [10]. In addition, the z-score is -0.273 (inactive) in [2], -1.14 (inactive) in assay [3], -1.8 (inactive) in assay [4] and 1.19 (inactive) in assay [6].
In the case of `CC(C)c1ccc(NN2C(C(O)c3cccs3)C=CC3C(=O)N(c4ccccc4)C(=O)C32)cc1` (stereo not given), the composite z-score in assay [1] was 1.54; in [5], 3.36; in assay [7] it was 0.453; in assay [8] it was -0.0307; in [9], 1.06; in assay [10] it was 0.08. The z-score in assay [2] was 0.354 (inactive); in assay [3], 0.758 (inactive); in assay [4] it was 0.331 (inactive); in [6], -1.14 (inactive).
`COCCOC(=O)N1C(=O)[C@@]2(c3cc(C#CCCO)ccc31)[C@H](C(=O)N1CCc3cc(OC)c(OC)cc3C1)[C@H]1C(=O)O[C@H](c3ccccc3)[C@H](c3ccccc3)N1[C@@H]2c1ccc(OCCO)cc1`: the composite z-score in assay [1] was 1.55; in assay [5], 2.59; in assay [7] it was -0.104; in assay [8] it was 1.12; in assay [9], 1.07; in [10], -0.0859. Moreover, the z-score in assay [2] was -1.17 (inactive); in assay [3] it was -0.581 (inactive); in assay [4], 2.59 (inactive); in assay [6], 1.26 (inactive).
In the case of `CC(=O)NCCCC[C@@H]1NC(=O)[C@H]2C[C@@H](C(=O)NCCCCCN)[C@@H](c3cccc(OCCO)c3)N2C1=O`, the composite z-score in [1] was 0.907; in assay [5], 2.23; in assay [7], -0.097; in assay [8], 0.559; in assay [9] it was 0.275; in assay [10], -0.0155. Moreover, the z-score is -1.51 (inactive) in assay [2], -0.0234 (inactive) in [3], -0.883 (inactive) in assay [4] and 1.56 (inactive) in assay [6].
For the compound `O=C1O[C@H](c2ccccc2)[C@H](c2ccccc2)N2[C@H]1[C@@H](C(=O)N1CCCCCCC1)[C@]1(C(=O)Nc3ccccc31)[C@H]2c1ccc(O)cc1`, the composite z-score was found to be 1.55 in assay [1]; 4.82 in assay [5]; 2.02 in [7]; 2.26 in [8]; 1.01 in assay [9]; 1.5 in assay [10]. Further, the z-score in assay [2] is 0.532 (inactive); in assay [3] it was 0.556 (inactive); in assay [4] it was 0.874 (inactive); in assay [6], 0.248 (inactive).
